In PubChem BioAssay AID1851 (National Center for Advancing Translational Sciences (NCATS), 2009):
Hit rate of the full screen: of about 16,000 compounds, about 5,800 (36%) were called active. Inconclusive results (about 23%) are left out. Calls come from the whole dose curve; as a rule, active = well fitted curve in the direction sought with a large enough effect; inconclusive = small, poorly fitted or top-dose-only effect, or effect the other way; inactive = no such curve, though single readings can be large or run the other way. The list shows a part of the results.

Each compound was assayed against Cytochrome P450 2C19 (Homo sapiens) (UniProt P33261) (assay: Cytochrome panel assay with activity outcomes). Details: recombinant CYP, pro-luciferin dealkylation, luminescence, p450-cyp2c19; series mostly up to 57.1 µM; activity, negative = inhibition: at the top concentration.
Sequence of Cytochrome P450 2C19 (Homo sapiens) (P33261 whole entry, looked up): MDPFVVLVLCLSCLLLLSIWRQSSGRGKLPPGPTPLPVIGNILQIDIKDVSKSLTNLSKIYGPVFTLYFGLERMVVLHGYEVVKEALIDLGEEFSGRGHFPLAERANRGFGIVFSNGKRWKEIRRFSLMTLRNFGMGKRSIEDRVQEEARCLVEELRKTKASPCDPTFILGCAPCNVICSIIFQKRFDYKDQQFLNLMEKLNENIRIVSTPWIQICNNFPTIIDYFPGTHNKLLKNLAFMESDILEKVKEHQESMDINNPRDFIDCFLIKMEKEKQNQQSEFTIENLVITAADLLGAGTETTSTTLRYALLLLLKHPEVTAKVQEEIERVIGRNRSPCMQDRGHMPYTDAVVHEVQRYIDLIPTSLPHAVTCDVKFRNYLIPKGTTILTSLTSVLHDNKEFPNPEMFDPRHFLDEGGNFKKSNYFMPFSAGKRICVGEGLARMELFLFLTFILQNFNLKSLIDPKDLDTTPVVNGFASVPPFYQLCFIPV
% is set by controls: 0 for no effect and ±100 for the full control effect.

activity, negative = inhibition, inactive:
Oc1ccc(Br)cc1CNn1cnnc1 -29.1%, O=C(CSc1nc2ccccc2s1)c1sc2sc3ccccc3[n+]2c1O -17.6% [at 11.4 µM], COc1cccc(-c2cc(C(F)(F)F)n3ncc(S(=O)(=O)c4ccccc4)c3n2)c1 -17.7%, Cn1c(=O)c(-c2ccccc2)nc2cnc(Oc3ccccc3)nc21 -32.1%, CCc1cc2c(NCCO)ncnc2s1 -1.72%, CCc1cc2c(=O)[nH]cnc2s1 -8.19%, Nc1ccccc1S(N)(=O)=O 28.3% [at 25.6 µM], Cc1ccc2nc(N/N=C\c3cccc(C)n3)cc(C)c2c1 -12.3% [at 11.4 µM], Cc1nc(N/N=C/c2ccccc2)nc(N(C)c2ccccc2)c1[N+](=O)[O-] -26.7%, Cc1noc(C)c1C(=O)N1CCC2(CCCN(c3ccccc3)C2)CC1 8.61%, COCCn1c(=O)c(-c2cccc(C#N)c2)nc2cnc(N3CCOCC3)nc21 12.2%, NC(=O)OC[C@H](O)COc1ccc(Cl)cc1 -26.8% [at 25.6 µM], C[N+](C)(C)CCO -4.75%, CC(C)(C)N1C(=O)[C@H]2[C@@H]3[C@H](O)[C@H](O)CC(=O)[C@H]3CC[C@H]2C1=O -4.03% [at 11.4 µM], O=c1oc2cc(N=Cc3ccc4c(c3)OCO4)ccc2c2ccccc12 -3.38% [at 11.4 µM], COCCn1c(=O)c(-c2cc(F)cc(F)c2)nc2cnc(N3CCOCC3)nc21 12.7%, C[C@@H](C(=O)Nc1ccc2ccccc2c1)[C@@H]1C[C@@]1(C)[C@@H](NC(=O)c1ccncc1Cl)c1ccccc1 -38.4%, Cc1ccc(CS(=O)(=O)CCC(=O)NCCCN2CCCC2=O)cc1 54.4%, O=C(c1cc(C(F)(F)F)cc(C(F)(F)F)c1)N1CCC[C@@]2(CCN(Cc3nccs3)C2)C1 -12.7%, NC1(C(=O)O)CC(C(=O)O)C1 (stereo not drawn) -15.2%, NCCCC(=O)O -39.8%, O=C(O)c1c[nH]c2c(ccc3[nH]cc(C(=O)O)c(=O)c32)c1=O -8.42% [at 11.4 µM], CCCCS(=O)(=O)NC1=NCN(Cc2ccco2)CN1 6.47%, CO[C@H]1COC(=O)[C@H](C)COC(=O)[C@@H](Cc2ccccc2)NC(=O)C/C=C\[C@H]1C -17.9% [at 11.4 µM], CC(C)(C)OC(=O)[C@H]([C@@H]1N[C@@H](C(=O)O)C(C)(C)S1)N1C(=O)c2ccccc2C1=O 36.7% [at 11.4 µM], CC(C)C(NC(=O)OCc1ccccc1)C(=O)O (stereo not drawn) -12.5%, Cn1c(=O)c2c(ncn2CN2CCN(Cn3cnc4c3c(=O)n(C)c(=O)n4C)CC2)n(C)c1=O -11.6% [at 11.4 µM], CN(C)CCCN1CCC2(CCC(C(C)(C)C)CC2)CC1 40.8% [at 11.4 µM], Cc1ncc(COP(=O)(O)O)c(C)c1O 11.9% [at 11.4 µM], COc1ccc(C[C@@H]2c3cc(OC)c(OC)cc3CC[N@+]2(C)CCC(=O)OCCCCCOC(=O)CC[N@@+]2(C)CCc3cc(OC)c(OC)cc3[C@H]2Cc2ccc(OC)c(OC)c2)cc1OC -12.9% [at 25.6 µM], O=S(=O)(c1ccccc1)N1CCC2(CC1)CN(Cc1nccs1)C2 -10.2%, NC(=S)Nc1cccc2cccnc12 -16.1%, COc1ccccc1N1CCN(CCn2c(=O)[nH]c3c([nH]c4ccccc43)c2=O)CC1 -6.76%

AC50, active:
COCCCNC(=O)CN(c1ccc(OC)cc1)S(=O)(=O)c1ccc(NC(C)=O)cc1 15.8 µM, CCOc1ccc(/C=C2\C(=O)c3ccccc3OC2c2ccccc2)cc1 (stereo not drawn) 1.12 µM, O=S(=O)(c1ccc(F)cc1)n1ccc(-c2cnc(-c3ccccc3)s2)n1 8.91 µM, CCc1cc2c(NCc3ccco3)ncnc2s1 4.47 µM, Cc1ccc2nc(N/N=C/c3ccccc3C#N)nc(-c3ccccc3)c2c1 10 µM, Cc1cccc(N2CCN(C(=O)CSCc3c(C)noc3C)CC2)c1C 17.8 µM, Cc1ccc(NC(=S)Nc2nc(CC(=O)Nc3ccccc3)cs2)cc1 3.98 µM, CC(C)COc1ccc(C(=O)Nc2scc(-c3ccc(Cl)cc3Cl)c2C(N)=O)cc1 2.82 µM, COc1ccc(C(=O)Nc2scc(-c3ccc(Cl)cc3Cl)c2C(N)=O)cc1 1.26 µM, CCCCN1CSC(=S)N(Cc2ccccc2)C1 1.26 µM, CC(C)(C)OC(=O)N1CCCC1C(=O)NCCc1ccccc1 (stereo not drawn) 6.31 µM, O=C(/C=C/c1ccc(Cl)cc1)NCCSc1ccccc1 1.78 µM, CS(=O)(=O)c1ccccc1COC(=O)Nc1ccc(Cl)cc1 2.51 µM, CC(C)c1ccc(CN(C(=O)C2COc3ccccc3O2)C2CCS(=O)(=O)C2)cc1 (stereo not drawn) 10 µM, CC(C)(C)c1ccc(C(=O)N2CCC(C(=O)NCCC3=CCCCC3)CC2)cc1 15.8 µM, CC=C(/C(=C/C)c1ccc(O)cc1)c1ccc(O)cc1 3.16 µM, CC(C)OC(=O)c1cc2ccccc2oc1=O 15.8 µM, CCN1C(=O)/C(=C/C=C2/SCCN2C)SC1=S 14.1 µM, COc1ccc(CSc2nnnn2C)cc1[N+](=O)[O-] 10 µM, FC(F)(F)c1ccccc1-c1ccc2ncnc(N3CCOCC3)c2c1 0.631 µM, CCOc1ccc(-c2nn(-c3ccccc3)cc2/C=C2\SC(N)=NC2=O)cc1C 11.2 µM, Cn1c(C(=O)Nc2ccccc2)cc2sccc21 2.51 µM, Cc1nn(Cc2c(Cl)cccc2Cl)c(C)c1NC(=O)c1cnn2c(C(F)F)cc(-c3ccccc3)nc12 7.08 µM, CCCCOC1(c2ccccc2)OC(=O)c2ccccc21 (stereo not drawn) 6.31 µM, COc1ccc(-c2cc(C3CCN(c4cc(Cl)nc(N)n4)CC3)[nH]n2)cc1 3.16 µM, COc1ccc(C(=O)NCc2ccc(-c3nc4ccccc4s3)cc2)cc1 7.94 µM, COc1ccc(-c2cc3ccccc3n2CC(O)CNCCO)cc1 (stereo not drawn) 14.1 µM, CCn1c(SCC(=O)c2ccc(OC)cc2)nnc1C1CC1 11.2 µM, Cn1c(OCc2ccc3c(c2)OCO3)nc2c1c(=O)n(Cc1ccc(Cl)c(Cl)c1)c(=O)n2C 10 µM, COc1ccc(/C=N/NC(=O)c2ccn[nH]2)cc1COc1ccc(Cl)cc1 2 µM
